Drawing on PubChem BioAssay (NCI), this text covers growth inhibition for ten compounds.

A short description of experiment [1]: NCI Yeast Anticancer Drug Screen. Data for the rad50 strain (AID 155).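 Also: 0% = growth of vehicle-only cultures of the same strain.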 The note with it: S. cerevisiae rad50 strain growth inhibition, stronger effect = higher value. A digest of the protocol: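 A DNA repair-deficient yeast mutant serves as the test organism; compound-induced growth inhibition is calculated against vehicle-treated cells.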
Experiment [2] can be described thus: NCI Yeast Anticancer Drug Screen. Data for the mec2-1 strain (AID 157). The note with it: S. cerevisiae mec2-1 strain, stronger effect = higher value. A digest of the protocol:
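Mutant yeast (mec2-1) grown with compound; growth inhibition relative to vehicle control reported.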

Experiment [3] is described as follows: NCI Yeast Anticancer Drug Screen. Data for the sgs1 mgt1 strain (AID 161).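 Also: 0% = growth of cultures given vehicle only.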 The note with it: S. cerevisiae sgs1 mgt1 strain, stronger effect = higher value. A digest of the protocol: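 Yeast cells carrying a defined DNA-repair defect were exposed to test compounds. Growth inhibition was measured relative to vehicle-treated controls.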
A short description of experiment [4]: NCI Yeast Anticancer Drug Screen. Data for the cln2 rad14 strain (AID 165).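 Also: 0% = growth equal to vehicle treated cultures.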 The note with it: S. cerevisiae cln2 rad14 strain, stronger effect = higher value. In short, it runs like this: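 Readout is yeast growth inhibition versus vehicle-treated controls, using a strain with cln2 and rad14 alterations exposed to compound.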
Experiment [5] is described as follows: NCI Yeast Anticancer Drug Screen. Data for the bub3 strain (AID 167). To be noted: S. cerevisiae bub3 mutant strain, stronger effect = higher value. In short, it runs like this: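 Inhibition values come from growth of compound-treated mutant yeast normalised to vehicle-treated controls.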
The nature of experiment [6]: NCI Yeast Anticancer Drug Screen. Data for the mlh1 rad18 strain (AID 175). To be noted: S. cerevisiae mlh1 rad18 strain growth inhibition, stronger effect = higher value. In short, it runs like this:
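Genetically defined yeast (DNA repair-deficient) exposed to compounds; growth inhibition determined relative to vehicle.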

[7] abbreviates: at 5.0 µM (retest, dose inferred, filed as 0.5).
[8] abbreviates: at 50.0 µM (retest, dose inferred, filed as 5.0).

Compounds without any hit were thinned out: in the full panel of roughly 79,000, 15% have a hit. A number with no mark means an inactive call. Activity calls are given as the source filed them. Rule as the data show it: active = growth inhibition above about 70%; inactive = the rest.

Turning to `CCCCCCCCCCCC(=O)c1c(O)c2ccccc2oc1=O`, the growth inhibition in experiment [1] (setting [7]) was 6%; in experiment [1] (setting [8]), -4%; in experiment [1] (at 50.0 µM), 54.1%; in experiment [2] (setting [7]), 45%; in experiment [2] (setting [8]), 28%; in experiment [2] (at 50.0 µM) it was 44.4%. The growth inhibition in experiment [3] (setting [7]) is 21%; in experiment [3] (setting [8]) it was -8%; in experiment [3] (at 50.0 µM) it was 71.2% (active); in experiment [4] (setting [7]), -14%; in experiment [4] (setting [8]) it was -7%; in experiment [4] (at 50.0 µM) it was 22.3%. Besides, the growth inhibition in experiment [5] (setting [7]) is 0%; in experiment [5] (setting [8]), -21%; in experiment [5] (at 50.0 µM) it was 43.8%; in experiment [6] (setting [7]), -4%; in experiment [6] (setting [8]) it was -4%; in experiment [6] (at 50.0 µM) it was 68%.

For the compound `COc1ccc(Cc2coc3ccccc3c2=O)cc1OC`, the growth inhibition in experiment [1] (setting [7]) was -1%; in experiment [1] (setting [8]), 12%; in experiment [1] (at 50.0 µM), -0.55%; in experiment [2] (setting [7]), 2%; in experiment [2] (setting [8]), 10%; in experiment [2] (at 50.0 µM), -2.5%. The growth inhibition in experiment [3] (setting [7]) is 1%; in experiment [3] (setting [8]), 18%; in experiment [3] (at 50.0 µM) it was 18.4%; in experiment [4] (setting [7]) it was 0%; in experiment [4] (setting [8]) it was 3%; in experiment [4] (at 50.0 µM), 3.8%. Moreover, the growth inhibition is 23% in experiment [5] (setting [7]); 68% in experiment [5] (setting [8]); 71.1% (active) in experiment [5] (at 50.0 µM); -3% in experiment [6] (setting [7]); 12% in experiment [6] (setting [8]); 0.95% in experiment [6] (at 50.0 µM).

For the compound `COc1cccc2c1C(=O)c1c(O)c3c(c(O)c1C2=O)C[C@@](O)(C(=O)CO)C[C@@H]3OC1CC(N)CC(C)O1` (stereo not given in full), the growth inhibition is 81% (active) in experiment [1] (setting [7]); 98% (active) in experiment [1] (setting [8]); 89.3% (active) in experiment [1] (at 50.0 µM); 24% in experiment [2] (setting [7]); 98% (active) in experiment [2] (setting [8]); 90.4% (active) in experiment [2] (at 50.0 µM). Further, the growth inhibition in experiment [3] (setting [7]) is 61%; in experiment [3] (setting [8]), 99% (active); in experiment [3] (at 50.0 µM) it was 90.1% (active); in experiment [4] (setting [7]), 63%; in experiment [4] (setting [8]) it was 98% (active); in experiment [4] (at 50.0 µM) it was 85% (active). Further, the growth inhibition is 76% (active) in experiment [5] (setting [7]); 99% (active) in experiment [5] (setting [8]); 88.9% (active) in experiment [5] (at 50.0 µM); 69% in experiment [6] (setting [7]); 97% (active) in experiment [6] (setting [8]); 92% (active) in experiment [6] (at 50.0 µM).

Turning to `Cc1cccc2c(Nc3ccc(NS(C)(=O)=O)cc3)c3ccccc3nc12`, the growth inhibition was 55% in experiment [1] (setting [7]); 94% (active) in experiment [1] (setting [8]); 96.5% (active) in experiment [1] (at 50.0 µM); -1% in experiment [2] (setting [7]); 41% in experiment [2] (setting [8]); 47.3% in experiment [2] (at 50.0 µM). Also, the growth inhibition is 1% in experiment [3] (setting [7]); 17% in experiment [3] (setting [8]); 28.6% in experiment [3] (at 50.0 µM); -7% in experiment [4] (setting [7]); 19% in experiment [4] (setting [8]); -12.7% in experiment [4] (at 50.0 µM). For the same compound, the growth inhibition was -2% in experiment [5] (setting [7]); 2% in experiment [5] (setting [8]); 24.6% in experiment [5] (at 50.0 µM); -2% in experiment [6] (setting [7]); 31% in experiment [6] (setting [8]); 39.3% in experiment [6] (at 50.0 µM).

Turning to `O=C(Cc1ccc(C2=NCCN2)cc1[N+](=O)[O-])c1ccc(C2=NCCN2)cc1`, the growth inhibition in experiment [1] (setting [7]) was -3%; in experiment [1] (setting [8]) it was 73% (active); in experiment [1] (at 50.0 µM), 49.2%; in experiment [2] (setting [7]) it was -7%; in experiment [2] (setting [8]) it was 35%; in experiment [2] (at 50.0 µM), 89.6% (active). Also, the growth inhibition in experiment [3] (setting [7]) was 0%; in experiment [3] (setting [8]) it was 55%; in experiment [3] (at 50.0 µM) it was 26.8%; in experiment [4] (setting [7]), -5%; in experiment [4] (setting [8]), 16%; in experiment [4] (at 50.0 µM), 25%. Moreover, the growth inhibition in experiment [5] (setting [7]) was -8%; in experiment [5] (setting [8]), 71% (active); in experiment [5] (at 50.0 µM), 49.3%; in experiment [6] (setting [7]), -5%; in experiment [6] (setting [8]) it was 68%; in experiment [6] (at 50.0 µM), 68.7%.

`CC1=NOC(=O)C1N=Nc1ccc(Br)cc1C` (stereo not given): the growth inhibition is 99% (active) in experiment [1] (setting [7]); 95% (active) in experiment [1] (setting [8]); 93% (active) in experiment [1] (at 50.0 µM); 100% (active) in experiment [2] (setting [7]); 96% (active) in experiment [2] (setting [8]); 94.6% (active) in experiment [2] (at 50.0 µM). In addition, the growth inhibition in experiment [3] (setting [7]) was 99% (active); in experiment [3] (setting [8]) it was 94% (active); in experiment [3] (at 50.0 µM), 94.8% (active); in experiment [4] (setting [7]) it was 99% (active); in experiment [4] (setting [8]), 94% (active); in experiment [4] (at 50.0 µM), 92.8% (active). The growth inhibition in experiment [5] (setting [7]) was 99% (active); in experiment [5] (setting [8]), 96% (active); in experiment [5] (at 50.0 µM), 94.5% (active); in experiment [6] (setting [7]), 99% (active); in experiment [6] (setting [8]), 94% (active); in experiment [6] (at 50.0 µM) it was 90.5% (active).

With `CN(C)c1ccc(SC(=S)NCc2ccccc2)cc1`, the growth inhibition was 4% in experiment [1] (setting [7]); 92% (active) in experiment [1] (setting [8]); 97.5% (active) in experiment [1] (at 50.0 µM); -7% in experiment [2] (setting [7]); 92% (active) in experiment [2] (setting [8]); 98.2% (active) in experiment [2] (at 50.0 µM). In addition, the growth inhibition is -2% in experiment [3] (setting [7]); 82% (active) in experiment [3] (setting [8]); 96.3% (active) in experiment [3] (at 50.0 µM); -3% in experiment [4] (setting [7]); 28% in experiment [4] (setting [8]); 95.8% (active) in experiment [4] (at 50.0 µM). Also, the growth inhibition in experiment [5] (setting [7]) was -8%; in experiment [5] (setting [8]) it was 96% (active); in experiment [5] (at 50.0 µM), 97% (active); in experiment [6] (setting [7]) it was 4%; in experiment [6] (setting [8]) it was 90% (active); in experiment [6] (at 50.0 µM) it was 94.4% (active).

As for `O=C1NC(c2ccccc2)(c2cccs2)C(=O)N1C1c2ccccc2Oc2ccccc21` (stereo not given), the growth inhibition in experiment [1] (setting [7]) was 0%; in experiment [1] (setting [8]), 87% (active); in experiment [1] (at 50.0 µM), 90.3% (active); in experiment [2] (setting [7]), -11%; in experiment [2] (setting [8]) it was 92% (active); in experiment [2] (at 50.0 µM), 84.7% (active). Moreover, the growth inhibition in experiment [3] (setting [7]) is -18%; in experiment [3] (setting [8]), 92% (active); in experiment [3] (at 50.0 µM), 91% (active); in experiment [4] (setting [7]), -7%; in experiment [4] (setting [8]), 84% (active); in experiment [4] (at 50.0 µM), 84.2% (active). In addition, the growth inhibition was -5% in experiment [5] (setting [7]); 91% (active) in experiment [5] (setting [8]); 86.8% (active) in experiment [5] (at 50.0 µM); 21% in experiment [6] (setting [7]); 87% (active) in experiment [6] (setting [8]); 87.4% (active) in experiment [6] (at 50.0 µM).

Consider `CN(C)C=Nc1c2ccccc2nc2ccccc12`, for which the growth inhibition in experiment [1] (setting [7]) is 21%; in experiment [1] (setting [8]), 83% (active); in experiment [1] (at 50.0 µM) it was 71.1% (active); in experiment [2] (setting [7]), 23%; in experiment [2] (setting [8]), 80% (active); in experiment [2] (at 50.0 µM) it was 57.1%. The growth inhibition in experiment [3] (setting [7]) is 11%; in experiment [3] (setting [8]), 65%; in experiment [3] (at 50.0 µM) it was 68.7%; in experiment [4] (setting [7]), 37%; in experiment [4] (setting [8]) it was 60%; in experiment [4] (at 50.0 µM) it was 55.7%. Also, the growth inhibition in experiment [5] (setting [7]) is 5%; in experiment [5] (setting [8]), 71% (active); in experiment [5] (at 50.0 µM) it was 75% (active); in experiment [6] (setting [7]) it was -8%; in experiment [6] (setting [8]) it was 84% (active); in experiment [6] (at 50.0 µM) it was 76.3% (active).

As for `CC(N)C1C(C)CC2C3CC=C4CC(O)CCC4(C)C3CCC21C` (stereo not given), the growth inhibition in experiment [1] (setting [7]) was 50%; in experiment [1] (setting [8]) it was 85% (active); in experiment [1] (at 50.0 µM), 4.45%; in experiment [2] (setting [7]) it was 35%; in experiment [2] (setting [8]), 74% (active); in experiment [2] (at 50.0 µM), 25.1%. Further, the growth inhibition in experiment [3] (setting [7]) is 83% (active); in experiment [3] (setting [8]) it was -19%; in experiment [3] (at 50.0 µM), 74% (active); in experiment [4] (setting [7]), 49%; in experiment [4] (setting [8]), 86% (active); in experiment [4] (at 50.0 µM), 8.3%. In addition, the growth inhibition is 52% in experiment [5] (setting [7]); 85% (active) in experiment [5] (setting [8]); 84.1% (active) in experiment [5] (at 50.0 µM); 57% in experiment [6] (setting [7]); 86% (active) in experiment [6] (setting [8]); 53.2% in experiment [6] (at 50.0 µM).
